# From PubChem BioAssay AID1159580 (chemical genetic matrix, 2015)
# Screen size: about 5,500 compounds; about 2,000 (36%) were called active. Another 18% or so got no clear call; they are omitted. The list shows a part of the results. Unmarked numbers belong to inactive results. No stated cut-off is given here; in the data, active means normalized growth mostly below about 0.91 (no sharp cut-off); inconclusive means no clear call, values can overlap the other calls; inactive means mostly above about 0.92.
# Test: chemical genetic growth profiling, strain panel (AID 1159580);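 further: tested at 20 µM; growth read once vehicle control cultures reached saturation at 30 °C; 1 = growth at the plate median or of vehicle wells; lower values mean less growth of the strain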
# Settings: S. cerevisiae deletion strains, growth OD
smiles,measurement,setting,value
CC(/C=N\O)=N/Nc1ccccc1,normalized growth,"locus YAL013W, strain DEP1, hits give low values",0.969
same,normalized growth,"locus YBR229C, strain ROT2, hits give low values",0.938
same,normalized growth,"locus YDL101C, strain DUN1, hits give low values",1.01
same,normalized growth,"locus YDL134C, strain PPH21, hits give low values",0.975
same,normalized growth,"locus YDR150W, strain NUM1, hits give low values",0.932
same,normalized growth,"locus YEL061C, strain CIN8, hits give low values",0.953
same,normalized growth,"locus YGR078C, strain PAC10, hits give low values",0.961
same,normalized growth,"locus YHR030C, strain SLT2, hits give low values",0.774
same,normalized growth,"locus YHR087W, strain rtc3, hits give low values",0.916
same,normalized growth,"locus YJR043C, strain POL32, hits give low values",0.974
same,normalized growth,"locus YJR075W, strain HOC1, hits give low values",0.954
same,normalized growth,"locus YKL190W, strain CNB1, hits give low values",0.887 (active)
same,normalized growth,"locus YLR039C, strain RIC1, hits give low values",0.324 (active)
same,normalized growth,"locus YLR058C, strain SHM2 (second series), hits give low values",0.979
same,normalized growth,"locus YLR085C, strain ARP6, hits give low values",0.793
same,normalized growth,"locus YLR262C, strain YPT6, hits give low values",0.253 (active)
same,normalized growth,"locus YML094W, strain GIM5, hits give low values",0.841 (active)
same,normalized growth,"locus YMR219W, strain ESC1, hits give low values",0.955
same,normalized growth,"locus YMR263W, strain SAP30, hits give low values",0.967
same,normalized growth,"locus YNL153C, strain GIM3, hits give low values",0.973
same,normalized growth,"locus YNL298W, strain CLA4 (second series), hits give low values",0.923
same,normalized growth,"locus YNL322C, strain KRE1, hits give low values",1.01
same,normalized growth,"locus YNR030W, strain Alg12, hits give low values",0.951
same,normalized growth,"locus YOL006C, strain TOP1, hits give low values",0.527 (active)
same,normalized growth,"locus YPL055C, strain LGE1, hits give low values",1.05
same,normalized growth,"locus YPL241C, strain CIN2, hits give low values",0.907
same,normalized growth,"locus YPR135W, strain CTF4, hits give low values",0.889
